Holding throughout (experiment): NCI-60 one-dose screen, 48 h (100 = growth as untreated, 0 = no growth, -100 = all killed)
For one test, the system named is SR leukemia. The note with it: 10 µM unless noted.
The subject of the next test is RPMI-8226 leukemia. The note with it: 10 µM.
The next test relates to OVCAR-8 ovarian. Conditions: 10 µM unless noted.
The test system of the next test is OVCAR-5 ovarian. Conditions: 10 µM unless noted.
The subject of a further test is OVCAR-4 ovarian. Conditions: 10 µM unless noted.
In the next test the test system is SK-OV-3 ovarian. The note with it: 10 µM.
For the next test, the system named is IGROV1 ovarian. Conditions: 10 µM unless noted.
For another test, the system named is OVCAR-3 ovarian. Conditions: 10 µM unless noted.
The next test deals with NCI/ADR-RES ovarian. Conditions: 10 µM unless noted.
In the next test the test system is T-47D breast. The note with it: 10 µM.
Another test concerns BT-549 breast. Conditions: 10 µM unless noted.
Another test has as its system MDA-MB-435 melanoma. The note with it: 10 µM unless noted.
Another test deals with SW-620 colon. Conditions: 10 µM unless noted.
For a further test, the system named is HCT-116 colon. Conditions: 10 µM unless noted.
A further test relates to HCC-2998 colon. The note with it: 10 µM unless noted.
The test system of another test is KM12 colon. Conditions: 10 µM unless noted.
In the next test the test system is MCF7 breast. Conditions: 10 µM unless noted.
The test system of the next test is HS 578T breast. Conditions: 10 µM unless noted.

SMILES strings stand for the structures. Compounds without any hit were thinned out: in the full panel of roughly 83,000, 20% have a hit.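 For each line, cells grew in 96-well plates with the test compound present at a single concentration for 48 hours.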 A number with no mark means an inactive call. Activity calls are given as the source filed them. The calls were made as follows: active = growth percent below 10; inactive = the rest.

Turning to `Cn1c2c(cc(S(=O)(=O)c3ccccc3)c1=O)CCc1c-2cnn1-c1cccc(Cl)c1`, the growth was 77.6% in the test with SR leukemia; 82.6% in the test with RPMI-8226 leukemia; 88.8% with OVCAR-8 ovarian; 93% with OVCAR-5 ovarian; 60.9% in the test with OVCAR-4 ovarian; 86.8% with SK-OV-3 ovarian. Besides, the growth in the test with IGROV1 ovarian is 97.5%; in the test on OVCAR-3 ovarian, 98.1%; with NCI/ADR-RES ovarian, 90.6%; in the test on T-47D breast, 64.4%; in the test with BT-549 breast, 92.4%; with MDA-MB-435 melanoma it was 87.9%. The growth in the test on SW-620 colon is 110%; in the test on HCT-116 colon, 88.2%; in the test with HCC-2998 colon it was 111%; in the test on KM12 colon, 101%.

In the case of `COc1ccc(-c2nc3sc(C)nn3c2-c2nc3cc(C)c(C)cc3[nH]2)cc1`, the growth in the test on SR leukemia was 76.6%; with RPMI-8226 leukemia, 83.3%; in the test on OVCAR-8 ovarian, 89.6%; in the test with OVCAR-5 ovarian, 103%; in the test on OVCAR-4 ovarian, 94.1%; with SK-OV-3 ovarian it was 99.5%. Moreover, the growth was 98.4% with IGROV1 ovarian; 104% in the test with OVCAR-3 ovarian; 86.6% in the test on NCI/ADR-RES ovarian; 96.5% in the test on BT-549 breast; 95.6% with MDA-MB-435 melanoma; 98.5% with SW-620 colon. Also, the growth with MCF7 breast was 88.6%; with HCT-116 colon, 97.5%; with HCC-2998 colon it was 106%; in the test on KM12 colon, 103%.

On to `O=c1nc(NO)[nH]c(=O)n1Cc1ccccc1`, for which the growth was 107% with SR leukemia; 104% with RPMI-8226 leukemia; 104% in the test with OVCAR-8 ovarian; 101% with OVCAR-5 ovarian; 97% in the test with OVCAR-4 ovarian; 99.3% in the test with SK-OV-3 ovarian. For the same molecule, the growth was 106% with IGROV1 ovarian; 120% in the test with OVCAR-3 ovarian; 100% with HS 578T breast; 92.8% with T-47D breast; 103% in the test on BT-549 breast; 101% in the test with MDA-MB-435 melanoma. Moreover, the growth was 108% in the test with SW-620 colon; 98.9% with MCF7 breast; 105% in the test on HCT-116 colon; 106% with HCC-2998 colon; 105% in the test on KM12 colon.

For the molecule `CCCCc1ccc(NC(=O)C(F)(F)F)cc1`, the growth is 86.4% in the test with SR leukemia; 91.4% with RPMI-8226 leukemia; 95.1% with OVCAR-8 ovarian; 99.6% in the test with OVCAR-5 ovarian; 114% with OVCAR-4 ovarian; 109% with SK-OV-3 ovarian. Also, the growth in the test on IGROV1 ovarian is 113%; with OVCAR-3 ovarian, 106%; with NCI/ADR-RES ovarian, 103%; with T-47D breast it was 87.1%; in the test with BT-549 breast, 87.7%; in the test with MDA-MB-435 melanoma it was 102%. Moreover, the growth in the test with SW-620 colon was 101%; in the test on MCF7 breast, 108%; in the test with HCT-116 colon, 106%; with HCC-2998 colon it was 106%; in the test with KM12 colon it was 97.3%.

`C=C1CC[C@@H]2[C@@](C)(CCC[C@]2(C)C(=O)O)[C@@H]1CC[C@H](CO)CCO`: the growth is 85.2% in the test on SR leukemia; 113% with RPMI-8226 leukemia; 104% with OVCAR-8 ovarian; 108% with OVCAR-5 ovarian; 99% with OVCAR-4 ovarian; 102% in the test on SK-OV-3 ovarian. In addition, the growth is 99% with IGROV1 ovarian; 76.4% in the test with OVCAR-3 ovarian; 107% in the test on HS 578T breast; 90.5% with T-47D breast; 109% in the test with MDA-MB-435 melanoma; 114% in the test on SW-620 colon. Also, the growth with MCF7 breast was 101%; in the test on HCT-116 colon, 107%; with HCC-2998 colon it was 108%; with KM12 colon, 102%.

Regarding `O=C(C[Si](CC(=O)c1cccc(C(F)(F)F)c1)CC(=O)c1cccc(C(F)(F)F)c1)c1cccc(C(F)(F)F)c1`, the growth with SR leukemia was 5.27% (active); with RPMI-8226 leukemia, 4.44% (active); with OVCAR-8 ovarian, 90.9%; in the test on OVCAR-5 ovarian, 91.4%; with OVCAR-4 ovarian, 88.3%; with SK-OV-3 ovarian, 98.3%. In addition, the growth with IGROV1 ovarian was 48.3%; with OVCAR-3 ovarian it was 37.8%; in the test with NCI/ADR-RES ovarian it was 78.4%; in the test on T-47D breast, 98.7%; in the test with BT-549 breast, 87.2%; in the test with MDA-MB-435 melanoma it was 26%. Also, the growth is 35% with SW-620 colon, 86.3% in the test on MCF7 breast and 83.6% with HCC-2998 colon.

Take `Cc1cc(Cl)c2c(Cl)ccc(Cl)c2n1`: the growth in the test with SR leukemia is 91.9%; in the test with RPMI-8226 leukemia, 107%; in the test with OVCAR-8 ovarian, 103%; in the test on OVCAR-5 ovarian, 101%; in the test with OVCAR-4 ovarian, 128%; in the test with SK-OV-3 ovarian, 97.7%. The growth in the test with IGROV1 ovarian is 111%; with OVCAR-3 ovarian it was 105%; in the test on NCI/ADR-RES ovarian, 114%; in the test on T-47D breast it was 103%; with BT-549 breast, 100%; with MDA-MB-435 melanoma it was 102%. The growth was 114% in the test with SW-620 colon; 99.3% in the test with MCF7 breast; 100% with HCT-116 colon; 116% with HCC-2998 colon; 108% in the test on KM12 colon.

In the case of `NC(=S)N/N=C1\c2ccccc2-c2c(F)c(F)c(F)c(F)c21`, the growth in the test on SR leukemia is 2.57% (active); in the test with RPMI-8226 leukemia, 67.1%; in the test with OVCAR-8 ovarian, 39.6%; in the test on OVCAR-5 ovarian it was 108%; in the test with OVCAR-4 ovarian, 56.5%; in the test on SK-OV-3 ovarian, 98.8%. For the same molecule, the growth in the test with IGROV1 ovarian is 20.8%; in the test with OVCAR-3 ovarian, 61.6%; with HS 578T breast, 107%; in the test on T-47D breast, 8.63% (active); in the test with MDA-MB-435 melanoma it was 99.6%; in the test on SW-620 colon, 59.8%. The growth in the test with MCF7 breast is 28.7%; with HCT-116 colon it was 5.16% (active); in the test on HCC-2998 colon, 90.1%; in the test with KM12 colon, 93.5%.

Take `Cc1ccc2c(c1)c(Sc1ccc(C(=O)NO)cc1)c1n2CN(C)CC1`: the growth in the test on SR leukemia is 5.05% (active); with RPMI-8226 leukemia, 1.92% (active); with OVCAR-8 ovarian, 5.57% (active); with OVCAR-5 ovarian, 7.36% (active); in the test on OVCAR-4 ovarian it was -1.78% (active); with SK-OV-3 ovarian, 21.1%. Further, the growth is 42.4% in the test with IGROV1 ovarian; -7.94% (active) in the test with OVCAR-3 ovarian; 33.5% in the test on HS 578T breast; 23.4% in the test with T-47D breast; 54.3% in the test with BT-549 breast; 18.9% with MDA-MB-435 melanoma. Further, the growth in the test on SW-620 colon was 7.66% (active); with MCF7 breast it was 16.6%; in the test on HCT-116 colon, -11.2% (active); in the test on HCC-2998 colon, 14.9%; with KM12 colon, 27.7%.

For the molecule `CN1CCN(C)c2cncc(Br)c2C1=O`, the growth with SR leukemia is 84.1%; in the test on RPMI-8226 leukemia it was 93.8%; in the test on OVCAR-8 ovarian, 102%; in the test on OVCAR-5 ovarian, 104%; in the test on OVCAR-4 ovarian, 115%; with SK-OV-3 ovarian, 101%. Also, the growth was 108% with IGROV1 ovarian; 109% with OVCAR-3 ovarian; 98.3% in the test on NCI/ADR-RES ovarian; 101% in the test with T-47D breast; -81.7% (active) in the test with MDA-MB-435 melanoma; 102% with SW-620 colon. Besides, the growth with MCF7 breast was 105%; in the test on HCC-2998 colon, 98%.

For the origin of these results see PubChem BioAssay (NCI).
